Measured values taken from the supplement of paper PMC4022240.
± gives the standard deviation.

Assays:
Test in all cases: peptide microarray binding signal (635 nm), min-max normalized on array (fraction of array maximum); higher = stronger binding
[1] = biological target: T1, HaloTag-ATRX ADD domain (163-292)
T1 chain: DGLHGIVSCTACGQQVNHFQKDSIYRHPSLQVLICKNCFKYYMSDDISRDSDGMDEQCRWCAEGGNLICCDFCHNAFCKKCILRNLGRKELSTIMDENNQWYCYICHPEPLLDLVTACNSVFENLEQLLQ
How it was run: (§1)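 For each library, binding signal was taken as the triplicate-spot mean intensity and then min-max scaled. Spots of histone 13-mer peptide–cellulose conjugates on nitrocellulose, printed in triplicate with a Cy3 tracer, were probed for 1 h at 4°C with either biotin-labelled HaloTag reader fusions (10 nM to 1 μM) and streptavidin-Alexa Fluor 647 or rabbit histone antibodies (1:10,000 to 1:2,000) and anti-rabbit Alexa 647. Readout at 635 nm came from an Axon GenePix 4000B.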

[2] = biological target: HaloTag-ING2 PHD (mouse Ing2 200-280)
How it was run: as §1

[3] = biological target: anti-H3K4me3 antibody ab8580
How it was run: as §1

[4] = biological target: anti-H3K9me3 antibody ab8898
How it was run: as §1

[5] = peptide region: H4 8-19, peptide modifications: H4K12ac H4K16ac, binder concentration: 1:2,000 dilution
[6] = peptide region: H4 8-19, peptide modifications: H4K12ac H4K16ac, binder concentration: 1:10,000 dilution
[7] = peptide region: H4 8-19, peptide modifications: H4R17me2a, binder concentration: 1:2,000 dilution
[8] = peptide region: H4 8-19, peptide modifications: H4R17me2a, binder concentration: 1:10,000 dilution
[9] = peptide region: H4 1-13, peptide modifications: H4S1ph H4K8ac, binder concentration: 1:2,000 dilution
[10] = peptide region: H4 1-13, peptide modifications: H4S1ph H4K8ac, binder concentration: 1:10,000 dilution
[11] = peptide region: H4 8-19, peptide modifications: H4R17cit, binder concentration: 1:2,000 dilution
[12] = peptide region: H4 8-19, peptide modifications: H4R17cit, binder concentration: 1:10,000 dilution
[13] = peptide region: H4 1-13, peptide modifications: H4S1ph H4R3me1, binder concentration: 1:2,000 dilution
[14] = peptide region: H4 1-13, peptide modifications: H4S1ph H4R3me1, binder concentration: 1:10,000 dilution

KGLGKGGAKRHRK [H4 8-19 K G L G Kac G G A Kac R H R K]
peptide microarray binding signal ([1]; peptide region: H4 8-19, peptide modifications: H4K12ac H4K16ac, binder concentration: 50 nM): 0.000188 ± 6.2e-06 | peptide microarray binding signal ([1]; peptide region: H4 8-19, peptide modifications: H4K12ac H4K16ac, binder concentration: 500 nM): 0.000333 ± 1.3e-05 | peptide microarray binding signal ([2]; peptide region: H4 8-19, peptide modifications: H4K12ac H4K16ac, binder concentration: 10 nM): 0.00215 ± 0.00035 | peptide microarray binding signal ([2]; peptide region: H4 8-19, peptide modifications: H4K12ac H4K16ac, binder concentration: 100 nM): 0.000142 ± 1.7e-06 | peptide microarray binding signal [3, 5]: 0 | peptide microarray binding signal [3, 6]: 5.71e-05 | peptide microarray binding signal [4, 5]: 0 | peptide microarray binding signal [4, 6]: 0

KGLGKGGAKRHRK [H4 8-19 K G L G K G G A K Rme2a H R K]
peptide microarray binding signal ([1]; peptide region: H4 8-19, peptide modifications: H4R17me2a, binder concentration: 50 nM): 0.00395 ± 0.00035 | peptide microarray binding signal ([1]; peptide region: H4 8-19, peptide modifications: H4R17me2a, binder concentration: 500 nM): 0.00957 ± 0.00096 | peptide microarray binding signal ([2]; peptide region: H4 8-19, peptide modifications: H4R17me2a, binder concentration: 10 nM): 0.00358 ± 3.8e-05 | peptide microarray binding signal ([2]; peptide region: H4 8-19, peptide modifications: H4R17me2a, binder concentration: 100 nM): 0.0085 ± 0.00064 | peptide microarray binding signal [3, 7]: 0.00051 ± 1.5e-05 | peptide microarray binding signal [3, 8]: 0.000913 ± 1.6e-05 | peptide microarray binding signal [4, 7]: 0.000483 ± 1.7e-05 | peptide microarray binding signal [4, 8]: 0.00208 ± 0.00045

SGRGKGGKGLGKG [H4 1-13 Sph G R G K G G Kac G L G K G]
peptide microarray binding signal ([1]; peptide region: H4 1-13, peptide modifications: H4S1ph H4K8ac, binder concentration: 50 nM): 0.00445 ± 0.00043 | peptide microarray binding signal ([1]; peptide region: H4 1-13, peptide modifications: H4S1ph H4K8ac, binder concentration: 500 nM): 0.0149 ± 0.0018 | peptide microarray binding signal ([2]; peptide region: H4 1-13, peptide modifications: H4S1ph H4K8ac, binder concentration: 10 nM): 0.00251 ± 3.8e-05 | peptide microarray binding signal ([2]; peptide region: H4 1-13, peptide modifications: H4S1ph H4K8ac, binder concentration: 100 nM): 0.00503 ± 0.00084 | peptide microarray binding signal [3, 9]: 0.000359 ± 1.8e-05 | peptide microarray binding signal [3, 10]: 0.000742 ± 1.3e-05 | peptide microarray binding signal [4, 9]: 0.000332 ± 6.7e-06 | peptide microarray binding signal [4, 10]: 0.000577 ± 6.2e-06

KGLGKGGAKRHRK [H4 8-19 K G L G K G G A K Rcit H R K]
peptide microarray binding signal ([1]; peptide region: H4 8-19, peptide modifications: H4R17cit, binder concentration: 50 nM): 0.0003448 ± 3.2e-06 | peptide microarray binding signal ([1]; peptide region: H4 8-19, peptide modifications: H4R17cit, binder concentration: 500 nM): 0.000381 ± 4e-06 | peptide microarray binding signal ([2]; peptide region: H4 8-19, peptide modifications: H4R17cit, binder concentration: 10 nM): 0.00191 ± 4e-05 | peptide microarray binding signal ([2]; peptide region: H4 8-19, peptide modifications: H4R17cit, binder concentration: 100 nM): 0.000354 ± 4.1e-06 | peptide microarray binding signal [3, 11]: 7.55e-05 ± 8.5e-07 | peptide microarray binding signal [3, 12]: 0.000685 ± 1.5e-05 | peptide microarray binding signal [4, 11]: 3.02e-05 ± 3.4e-07 | peptide microarray binding signal [4, 12]: 0

SGRGKGGKGLGKG [H4 1-13 Sph G Rme G K G G K G L G K G]
peptide microarray binding signal ([1]; peptide region: H4 1-13, peptide modifications: H4S1ph H4R3me1, binder concentration: 50 nM): 0.00467 ± 0.00075 | peptide microarray binding signal ([1]; peptide region: H4 1-13, peptide modifications: H4S1ph H4R3me1, binder concentration: 500 nM): 0.0107 ± 0.00059 | peptide microarray binding signal ([2]; peptide region: H4 1-13, peptide modifications: H4S1ph H4R3me1, binder concentration: 10 nM): 0.00149 | peptide microarray binding signal ([2]; peptide region: H4 1-13, peptide modifications: H4S1ph H4R3me1, binder concentration: 100 nM): 0.00276 ± 6.8e-05 | peptide microarray binding signal [3, 13]: 0.000132 ± 1.5e-06 | peptide microarray binding signal [3, 14]: 0.000742 ± 1.3e-05 | peptide microarray binding signal [4, 13]: 0.000347 ± 7e-06 | peptide microarray binding signal [4, 14]: 0.000577 ± 1.2e-05
